The list is not random: actives were taken first. Their share in the collection is about 3.8%.
HepG2 tox: qHTS for Inhibitors of TGF-b: Cytotox Counterscreen. Potency, µM (highest dose often 46.1 µM), without a hit: at the highest dose activity change, negative = cytotoxicity, actives largely listed as cytotoxic. HepG2 CAGA-GFP viability, ATP luminescence, 18 h. actives 0.76% (n = 410,000)
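HepG2 CAGA-GFP cells (1000/well, DMEM with 1% FBS) received compound, then TGF-beta at 500 pg/mL final, and were incubated 18 hours at 37 degrees C. Viability was read by CellTiter-Glo luminescence. Media-only wells were set as complete cell-killing and DMSO as no toxicity.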
Nrf2 block: Nrf2 qHTS screen for inhibitors; A549 ARE-Fluc reporter, luciferase luminescence, 18-24 h; Potency, µM (series often up to 46 µM), without a hit: at the highest dose activity change, negative = inhibition, actives largely listed as inhibitors; actives 2.1% (n = 360,000); note: % is set by controls: 0 for no effect and ±100 for the full control effect; nearly all actives have a fitted effect of over 60% in size
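Nrf2 activity is the BugLite luminescence, read 15 min after reagent at room temperature, following CellTiter-Fluor cytotoxicity readout (30 min, 37C). Compound titrations were applied for 18-24 h to 5000 A549 ARE_Fluc cells/well in 5% FBS OPTI-MEM.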
A549 tox: Nrf2 qHTS screen for inhibitors: counterscreen for cytotoxicity; Potency, µM (top dose mostly 46 µM), for the others: at the top dose activity change, negative = cytotoxicity, actives largely listed as inhibitors; A549 ARE-Fluc cells, CellTiter-Fluor viability, 18-24 h; AID 504648, 2011; actives 0.16% (n = 390,000); note: % is set by controls: 0 for no effect and ±100 for the full control effect
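A549 ARE_Fluc cells in 5% FBS OPTI-MEM were exposed to compounds in concentration-response for 18-24 h at 37 deg C. Viability was read by CellTiter-Fluor fluorescence (Ex 405/Em 525) after 30 min, before the luciferase read.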
S2 tox: Viability Counterscreen for Primary qHTS for Inhibitors of ATXN expression; S2 cells (HEK-293 line with an ATXN2-luciferase reporter) viability, CellTiter-Fluor protease fluorescence, 24 h; Potency, µM (highest dose often 56.7 µM), most hits filed as cytotoxic; AID 651635, 2014; actives 0.49% (n = 400,000); note: nearly all actives have a fitted effect of over 40% in size
TGFb inhibitor: qHTS for Inhibitors of TGF-b; actives 1.2% (n = 410,000); HepG2 CAGA-GFP TGF-b/SMAD3 reporter, GFP fluorescence, 18 h; TGF-beta stimulated, 500 pg/mL final; Potency, µM (top dose mostly 46.1 µM), without a hit: at the top dose activity, negative = inhibition, hits mostly inhibitors; note: % is set by controls: 0 for no effect and ±100 for the full control effect; nearly all actives have a fitted effect of over 65% in size
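First, reporter cells (HEPG2 CAGA-GFP) rested 2 h at 37 degrees C. Next, compounds were pinned in and TGF-beta added to 500 pg/mL final. After 18 h, GFP was imaged per cell and summed per well.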
ATXN2 expr inh: Primary qHTS for Inhibitors of ATXN expression. HEK-293 ATXN2-luciferase reporter, luminescence, 24 h. Potency, µM (titrated, usually from 57 µM), for inactives: at the top dose activity change, negative = inhibition, hits mostly inhibitors. actives 0.72% (n = 360,000). AID 1745845, 2022; note: % is set by controls: 0 for no effect and ±100 for the full control effect; nearly all actives have a fitted effect of over 55% in size
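ATXN2-luciferase reporter cells (luciferase flanked by upstream and downstream ATXN2 gene portions) were treated 24 h at 37 °C with compounds at up to 57 uM. SteadyGlo luminescence gave expression; GF-AFC fluorescence gave viability.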
The depositor's hits bear a star; i = inactive; ? = inconclusive; / = not tested or not shown; [ ] = another dose, or the depositor's remark. Calls come from the whole dose curve; as a rule, active = well fitted curve in the direction sought with a large enough effect; inconclusive = small, poorly fitted or top-dose-only effect, or another doubt; inactive = no such curve, though single readings can be large; an effect the other way counts as inactive or inconclusive. Potency is the fitted concentration of half-maximal effect.

SMILES	HepG2 tox	Nrf2 block	A549 tox	S2 tox	TGFb inhibitor	ATXN2 expr inh
O=C(NCCCN1CCN(c2ccccc2F)CC1)c1ccc2nc(CCc3ccccc3)oc2c1	11µM*	/	-23%	/	?	/
COc1cccc(C2Nc3ccccc3NC3=C2C(=O)CC(C)(C)C3)c1OC (stereo not given)	-2%	15%	3%	i	?	-1%
CCN(CC)CCC(c1ccc(N(C)C)cc1)c1c(OC)cc(OC)c2ccc(=O)oc12 (stereo not given)	-2%	7%	?	10µM*	-4%	3%
CCc1nc2ccc(C(=O)N3CCN(c4ccccc4)CC3)cc2nc1CC	4%	-8%	4%	i	?	-11%
CC(OC(=O)/C=C/c1ccco1)C(=O)NC1CCCCC1C (stereo not given)	-9%	13µM*	-7%	i	-7%	-18%
C[C@H]1CN([C@@H](C)CO)S(=O)(=O)c2ccc(C#CC3CC3)cc2O[C@H]1CN(C)C(=O)c1cccnc1	10%	/	/	i	0%	2%
CCOc1ccc(OCC)c(NC(=O)CSc2nc3ccccc3c(=O)n2C)c1	-2%	10µM*	-29%	i	-18%	-31%
C#CCOCCOCCOCCNc1nc(N2CCN(C(=O)CCCCCCCCCCNC(=O)Cn3cc(C[C@@H](C)O)nn3)CC2)nc(N2CCN(C(=O)CCCCCCCCCCNC(=O)[C@@H]([C@H](C)CC)n3cc(CCCCCN)nn3)CC2)n1	-113%	?	?	/	10µM*	20µM*
Cc1ccc(S(=O)(=O)N(CC(O)Cn2c3ccccc3c3ccccc32)c2cccc(C(=O)NCCO)c2)cc1 (stereo not given)	16µM*	?	-11%	/	13µM*	?
CC(C)CN(C)c1ccc(/C=C2\C=Cc3ccccc32)cc1	-46%	/	/	/	-18%	/
Nc1ccc2cc3ccc(N)cc3nc2c1	/	/	/	?	/	2.5µM*
CC(C)Cn1c(CN2CCN(c3cccc(Cl)c3)CC2)nc2c1c(=O)[nH]c(=O)n2C	-30%	15%	-2%	?	?	?
CC(C)[C@H](NC(=O)c1ccc([N+](=O)[O-])cc1Cl)C(=O)N1CCN(C/C=C/c2ccccc2)CC1	-6%	23µM*	?	i	?	?
O=c1c2c(-c3cccs3)csc2ncn1/N=C/c1ccc(OC(F)F)cc1	-19%	9.2µM*	?	i	-1%	-10%
Cc1cccc(C)c1NC(=O)c1sc(-n2nc(C)c(Cc3ccccc3)c2C)nc1C	0%	6%	-2%	/	-8%	/
CN(C)CCCNS(=O)(=O)c1ccc(NC2CCCCCC2)c([N+](=O)[O-])c1	-171%	?	-7%	i	22µM*	-36%
COc1ccc(-c2n[nH]c(C)c2-c2ccc(Cl)cc2)c(O)c1OC	18µM*	4%	0%	i	-7%	-13%
COc1ccccc1-c1noc(CCCC(=O)Nc2cccc(C(F)(F)F)c2)n1	-15%	/	1%	?	13µM*	?
Cc1cc2c(cc(C(=O)OC(C(=O)NC3CCCCC3)C(C)C)n2C)o1 (stereo not given)	-2%	21µM*	-12%	i	?	/
COc1cccc(/C=N/NC(=O)c2ccc(-c3ccccc3)cc2)c1O	-33%	-1%	1%	?	?	3.2µM*
O=C(/C=C/c1ccccc1)N1CCN(S(=O)(=O)c2ccc(F)cc2)CC1	-3%	6%	-2%	i	-28%	-13%
O=C(O)c1ccc(B(O)O)cc1	1%	?	11%	/	-4%	/
OCCN1CCN(Cc2cc(Cl)c3cccnc3c2O)CC1	-26%	?	-19%	i	?	22µM*
O=S(=O)(NCCc1csc(-c2ccc(F)cc2)n1)c1ccc(F)cc1F	-28%	/	-2%	i	?	?
CCCCNC(=O)CSc1nc2cc3c(cc2c(=O)n1CCC(=O)NCCc1ccc(OC)c(OC)c1)OCO3	-43%	-6%	0%	i	2%	/
SMILES	HepG2 tox	Nrf2 block	A549 tox	S2 tox	TGFb inhibitor	ATXN2 expr inh
COc1cccc(C(=O)Nc2ccncc2)c1OC	-4%	23µM*	-4%	i	-2%	/
COc1ccc(CN2CCC(CO)(Cc3cccc(C(F)(F)F)c3)CC2)cc1Cn1cccn1	-81%	6%	-1%	i	?	/
CCn1ccnc1CN(C)Cc1cn(-c2cccc(C)c2)nc1-c1cccc(F)c1	-106%	-33%	?	25µM*	?	/
O=[N+]([O-])c1ccc(CN2CC(N3CCC(Cc4ccccc4)CC3)CS2(=O)=O)cc1 (stereo not given)	-38%	/	/	?	?	-19%
COc1cc(CC(=O)Nc2nc(C)cs2)cc(OC)c1OC	-12%	?	-2%	i	6%	2%
COc1ccc(OC2CCN(S(=O)(=O)c3ccc(OC)c(OC)c3)CC2)cc1	11µM*	16µM*	-15%	i	-23%	?
CCN(CC)c1cc(C)c2cc(NC(=O)/C=C/c3cc(OC)c(OC)c(OC)c3)ccc2n1	10µM*	-2%[9.27 µM]	?	/	16µM*	/
Fc1ccc2[nH]c3c(N4CCN(c5ccccc5)CC4)ncnc3c2c1	-35%	13µM*	?	?	?	?
CCOC(=O)[C@H]1O[C@H]1C(=O)N[C@@H](CC(C)C)C(=O)NCCC(C)C	/	/	/	/	/	0%
O=C(c1noc2c1CCCC2)N1CCN(c2ccccc2)CC1	2%	/	-7%	i	-27%	46%
Cc1ccccc1CNC(=O)Nc1ccc2c(c1)N(C)C(=O)c1ccccc1S2	-33%	42%	1%	/	7.1µM*	/
COc1ccc2cc(/C=C3\SC(=S)NC3=O)c(N3CCOCC3)nc2c1	6%	21µM*	18µM*	?	0%	-10%
CC1C(c2ccccc2)=Nn2c(=O)n(-c3ccccc3)c(=O)n21 (stereo not given)	-66%	/	/	?	?	/
NC(=O)N[C@@H](CCC(=O)O)C(=O)O	/	/	/	i	/	-4%
CSc1ccc(/C=C/c2cc(=O)c3ccccc3[nH]2)cc1	-35%	-15%	2%	i	?	6%
Cc1cccc(N2CCN(C(=O)c3cc(S(=O)(=O)N4CCOCC4)cn3C)CC2)c1C	1%	-12%	-3%	i	-1%	-11%
CC(C)(C)OC(=O)N1CCC(CC2CC(c3cccc(Br)c3)=NO2)(C(=O)NCC2CCCCC2)CC1 (stereo not given)	-13%	?	-5%	i	?	-2%
CC1(C)CCC2=C(O1)c1ccccc1C(=O)C2=O	4µM*	/	/	/	3.2µM*	27µM*
